The list is not random: actives were taken first. Their share in the collection is about 19%.
HT1080 IDH1KD tx: toxicity to HT-1080 IDH1 knockdown cells (counter line); 2% of 360,000 active; Potency, µM (titrated, usually from 46.1 µM), for the others: at the highest dose activity, negative = toxicity, usual class: cytotoxic; HT-1080 IDH1 knockdown viability, ATP luminescence, 48 h;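 further: potency means the concentration at half of the fitted maximal effect; 0% = DMSO wells and -100% = cell-free medium wells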
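Using the IDH1-knockdown HT-1080 line run in the same batch and compound series as the NT line, viability after 48 h at 37 °C was determined by CellTiter-Glo luminescence and expressed as % activity.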
HT1080NT lethal: kills 2HG-producing HT-1080-NT fibrosarcoma cells; HT-1080-NT fibrosarcoma viability, CellTiter-Glo ATP luminescence, 48 h; Potency, µM (titrated, usually from 46.1 µM), for the others: at the top dose activity, negative = less viability, most hits filed as cytotoxic; 1.6% of 360,000 active;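 further: NT is the 2HG producing partner of a matched IDH1 knockdown line; potency means the concentration at half of the fitted maximal effect; 0% = DMSO-treated cells and -100% = media-only wells without cells; nearly all actives have a fitted effect of over 55% in size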
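Fibrosarcoma NT cells, 750 per well in 5% FBS RPMI, were exposed to compound for 48 hours. Viability: CellTiter-Glo luminescence.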
TDP1 cell noCPT: qHTS for Inhibitors of human tyrosyl-DNA phosphodiesterase 1 (TDP1): qHTS in cells in absence of CPT; 15% of 420,000 active; DT40 Tdp1-/- hTDP1 cells, no CPT, ATP luminescence, 48 h; Potency, µM (titrated, usually from 46.2 µM), without a hit: top-dose activity change, negative = growth inhibition, most hits filed as inhibitors; further: potency means the concentration at half of the fitted maximal effect; nearly all actives have a fitted effect of over 55% in size
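Growth of hTDP1-complemented DT40 Tdp1-knockout cells is measured by ATP luminescence after at least 48 hr compound exposure at 37 °C, with DMSO substituting for the 20 nM CPT used in the parallel screen.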
IL1B secr inh: inflammasome signaling inhibition, IL-1 beta readout; THP-1 LPS/ATP IL-1B secretion, AlphaLISA, 16 h; hits give low values; activity change, % at 57.5 µM; 4.7% of 360,000 active; AID 743279; in the data active means activity change below about -50%; inconclusive means mostly about -30% to -49%
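Secreted IL-1B measured by AlphaLISA bead assay after 16 h compound exposure of THP-1 cells; compounds (final up to 57.5 uM) added 1 h before LPS (250 ng/mL) and ATP (1.25 mM) stimulation; lower signal means less secretion.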
ELG1 repair inh: inhibitors of ELG1-dependent DNA repair in HEK293T cells | HEK293T ELG1-luciferase reporter, luminescence, 16 h; DNA damage induced by 5-fluorouridine | Potency, µM (titrated, usually from 46.1 µM), for the others: at the highest dose activity change, negative = inhibition, usual class: inhibitors | 2.3% of 330,000 active; further: potency means the concentration at half of the fitted maximal effect; nearly all actives have a fitted effect of over 55% in size
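Reporter activity after DNA damage by 5-fluorouridine is monitored. Compound-treated cells incubate 16 hr at 37 °C, then ONE-Glo is added for 30 min before luminescence reading.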
DT40 TDP1 CPT: growth inhibition of DT40 Tdp1-/-;hTDP1 cells with camptothecin (screen for TDP1 inhibitors). chicken DT40 Tdp1-/-;hTDP1 cells + 20 nM CPT, ATP luminescence, 48 h. Potency, µM (top dose mostly 46.2 µM), for inactives: at the top dose activity change, negative = growth inhibition, hits mostly inhibitors. 12% of 420,000 active; further: potency means the concentration at half of the fitted maximal effect; nearly all actives have a fitted effect of over 55% in size
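Chicken DT40 Tdp1-/- cells complemented with human TDP1, 400 cells/well, exposed to compounds plus 20 nM camptothecin for at least 48 h at 37 C; viability read as ATP content by CellTiter-Glo luminescence.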
Starred values were filed as active, the others as inactive; ? = inconclusive; . = no result shown; [ ] = another dose, or the depositor's remark. Unless noted, the call rests on the fitted dose curve; in most records, active means well fitted curve in the direction sought with a large enough effect; inconclusive means small, poorly fitted or top-dose-only effect, or another doubt; inactive means no such curve, though single readings can be large; an effect the other way counts as inactive or inconclusive. Unless noted, on the % scale 0 is the no-effect control and ±100 the full control effect.

SMILES	HT1080 IDH1KD tx	HT1080NT lethal	TDP1 cell noCPT	IL1B secr inh	ELG1 repair inh	DT40 TDP1 CPT
Cc1ccc2c(CC(=O)Nc3c(C(=O)c4ccc(F)cc4)oc4ccccc34)coc2c1C	.	.	-28%	.	.	-19%
CCOC(=O)c1cc(-c2ccccc2)sc1NC(=O)CSc1nnc(N)s1	-19%	-19%	-10%	22	?	0%
CCCCn1c(NC(=O)C2CCCCC2)nc2ccccc21	-23%	-13%	?	9	0%	?
COc1ccc(C(CCN2CCCC(C)C2)c2c(OC)cc(OC)c3c(C)cc(=O)oc23)cc1 (stereo not given)	-7%	-7%	23µM*	-29	?	13µM*
Cc1ccc(C(=O)c2c3ccc([N+](=O)[O-])cc3[n+]([O-])n2CCC(N)=O)cc1	-17%	-8%	15µM*	1	?	5.8µM*
O=C(Cc1ccccc1)c1c[nH]c(C(=O)C(Cl)(Cl)Cl)c1	16%	17%	6.5µM*	-7	9%	2.9µM*
COc1cccc(OC)c1NC(=O)Cc1nn(C)c(=O)c2ccccc12	0%	1%	?	27	-20%	?
C[C@H]1CN([C@@H](C)CO)C(=O)c2cc(/C=C/c3ccccc3)cnc2O[C@H]1CN(C)C(=O)c1cccc(F)c1	-6%	-3%	23µM*	-18	.	?
Cc1cc(C(F)(F)F)nc(CCNC(=O)C2CCC(=O)N(Cc3cccc(F)c3)C2)n1 (stereo not given)	5%	11%	-2%	6	5%	3%
CC#CCN(Cc1ccco1)C(=O)c1ccc(OC2CCN(Cc3ccccn3)CC2)cc1	-1%	-10%	?	-6	9%	?
CC(=O)N1CCc2nc3sc(C(=O)c4ccc(F)cc4)c(N)c3c(C(F)(F)F)c2C1	.	.	21µM*	.	.	?
Oc1ccccc1N=Cc1c(O)ccc2ccccc12	18µM*	?	-17%	35	-4%	?
COc1ccc(CNC(=O)Cn2c(=O)nc(-c3ccccc3)c3ccccc32)cc1OC	.	.	16µM*	.	.	?
Cc1ccc(C)c(NC(=O)Cn2c(=O)n(Cc3ccc4c(c3)OCO4)c(=O)c3ccc(C(=O)NC4CCCCC4)cc32)c1	.	.	?	.	.	2.6µM*
COc1ccc(CCNC(=O)COc2ccc(S(=O)(=O)NC3CCCCC3)cc2Cl)cc1OC	-19%	-16%	16µM*	26	21µM*	23µM*
O=S(=O)(c1ccc2ccccc2c1)N(CC1CO1)c1ccccc1 (stereo not given)	-24%	?	?	-8	2%	13µM*
Cc1oc(-c2ccccc2F)nc1CSCC(=O)NC1CC1	15%	5%	-24%	0	-1%	?
O=C(C1CCN(S(=O)(=O)c2cccc3cccnc23)CC1)N1CCN(c2ccccc2)CC1	1%	-3%	-26%	12	?	-29%
COc1ccc(CCN(C)CC(O)COc2ccc(C(C)=O)cc2OC)cc1OC (stereo not given)	-8%	11%	-25%	-9	-1%	-29%
CCOC(=O)c1[nH]c2c(c1-c1ccccc1)C(=O)CC(c1ccc(OCC)cc1)C2 (stereo not given)	-21%	-17%	-1%	-14	8%	-25%
N#C/C(=C(/O)c1ccc(F)cc1)c1nc2ccccc2s1	-28%	-7%	23µM*	-26	-7%	18µM*
COc1ccc(/C=C/C(=O)Nc2ccccc2C(=O)O)cc1	-11%	-6%	-20%	29	?	?
Cc1ncc(CO)c(CO)c1OCC(O)CN1CCN(c2ccc(F)cc2)CC1 (stereo not given)	8%	9%	?	59	.	?
N#C/C(=C\c1ccco1)C(=O)NCc1ccccc1	1%	0%	-10%	0	?	-4%
